Test [1] concerns the target Tyrosine-protein kinase SYK (Homo sapiens) (UniProt P43405). Particulars: at 10 µM.
In test [2] the target is T1, Mitogen-activated protein kinase kinase kinase 7 (Homo sapiens) (UniProt O43318).
T1 sequence (whole entry): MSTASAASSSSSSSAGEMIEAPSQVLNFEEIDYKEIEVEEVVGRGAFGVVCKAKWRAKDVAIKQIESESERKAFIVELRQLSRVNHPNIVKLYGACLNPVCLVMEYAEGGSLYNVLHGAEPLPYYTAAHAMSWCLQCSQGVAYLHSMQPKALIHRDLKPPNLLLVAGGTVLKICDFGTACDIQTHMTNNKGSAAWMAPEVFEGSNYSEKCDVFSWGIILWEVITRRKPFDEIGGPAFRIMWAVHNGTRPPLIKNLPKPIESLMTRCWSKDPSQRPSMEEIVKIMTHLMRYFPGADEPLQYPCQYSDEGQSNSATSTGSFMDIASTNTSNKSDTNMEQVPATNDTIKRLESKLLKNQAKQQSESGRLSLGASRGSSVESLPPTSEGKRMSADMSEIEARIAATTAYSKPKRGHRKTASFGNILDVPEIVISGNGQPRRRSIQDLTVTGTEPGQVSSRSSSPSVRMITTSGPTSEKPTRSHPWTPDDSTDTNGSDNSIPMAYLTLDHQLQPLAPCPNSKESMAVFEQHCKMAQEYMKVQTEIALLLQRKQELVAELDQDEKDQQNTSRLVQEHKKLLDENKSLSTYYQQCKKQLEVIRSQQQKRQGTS
Particulars: at 1 µM.

For test [3], the target named is T1, Mitogen-activated protein kinase kinase kinase 7 (Homo sapiens). Particulars: at 10 µM.
In test [4] the target is T2, Serine/threonine-protein kinase TAO2 (Homo sapiens) (UniProt Q9UL54).
T2 sequence (whole entry): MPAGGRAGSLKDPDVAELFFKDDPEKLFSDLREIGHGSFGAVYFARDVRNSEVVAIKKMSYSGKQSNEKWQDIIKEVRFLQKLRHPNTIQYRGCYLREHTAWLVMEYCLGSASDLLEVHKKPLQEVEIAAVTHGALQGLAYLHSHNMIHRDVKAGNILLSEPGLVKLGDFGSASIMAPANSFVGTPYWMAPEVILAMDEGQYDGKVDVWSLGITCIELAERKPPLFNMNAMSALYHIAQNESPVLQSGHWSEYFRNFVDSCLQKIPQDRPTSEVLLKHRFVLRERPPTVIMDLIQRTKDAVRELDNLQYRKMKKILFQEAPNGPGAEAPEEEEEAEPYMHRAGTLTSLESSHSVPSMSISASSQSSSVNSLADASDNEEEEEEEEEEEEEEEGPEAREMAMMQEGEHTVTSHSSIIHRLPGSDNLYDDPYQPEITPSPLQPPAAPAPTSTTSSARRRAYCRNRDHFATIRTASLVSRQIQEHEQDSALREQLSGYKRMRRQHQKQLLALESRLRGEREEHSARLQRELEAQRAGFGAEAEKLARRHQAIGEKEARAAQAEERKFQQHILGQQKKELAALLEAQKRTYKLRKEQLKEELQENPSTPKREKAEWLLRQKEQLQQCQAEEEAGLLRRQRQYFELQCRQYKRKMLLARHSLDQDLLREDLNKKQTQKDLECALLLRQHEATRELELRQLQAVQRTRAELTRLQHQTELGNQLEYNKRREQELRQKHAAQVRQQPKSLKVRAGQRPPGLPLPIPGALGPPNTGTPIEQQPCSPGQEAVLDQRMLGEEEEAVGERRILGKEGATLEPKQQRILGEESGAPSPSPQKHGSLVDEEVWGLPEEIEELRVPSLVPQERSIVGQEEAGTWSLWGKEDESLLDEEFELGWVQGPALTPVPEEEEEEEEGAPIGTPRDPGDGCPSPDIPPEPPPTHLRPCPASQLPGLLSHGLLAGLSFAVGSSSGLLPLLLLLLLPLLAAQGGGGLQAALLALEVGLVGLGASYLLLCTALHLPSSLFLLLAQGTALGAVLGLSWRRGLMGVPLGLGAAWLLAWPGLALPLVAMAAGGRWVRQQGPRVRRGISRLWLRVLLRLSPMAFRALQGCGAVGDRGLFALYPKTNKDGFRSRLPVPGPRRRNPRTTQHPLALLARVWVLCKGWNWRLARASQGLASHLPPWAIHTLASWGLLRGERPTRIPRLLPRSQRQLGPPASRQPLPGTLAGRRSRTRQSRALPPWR
Particulars: at 1 µM.

Test [5] deals with T2, Serine/threonine-protein kinase TAO2 (Homo sapiens). Particulars: at 10 µM.
The target in test [6] is T3, Serine/threonine-protein kinase TAO3 (Homo sapiens) (UniProt Q9H2K8).
T3 sequence (whole entry): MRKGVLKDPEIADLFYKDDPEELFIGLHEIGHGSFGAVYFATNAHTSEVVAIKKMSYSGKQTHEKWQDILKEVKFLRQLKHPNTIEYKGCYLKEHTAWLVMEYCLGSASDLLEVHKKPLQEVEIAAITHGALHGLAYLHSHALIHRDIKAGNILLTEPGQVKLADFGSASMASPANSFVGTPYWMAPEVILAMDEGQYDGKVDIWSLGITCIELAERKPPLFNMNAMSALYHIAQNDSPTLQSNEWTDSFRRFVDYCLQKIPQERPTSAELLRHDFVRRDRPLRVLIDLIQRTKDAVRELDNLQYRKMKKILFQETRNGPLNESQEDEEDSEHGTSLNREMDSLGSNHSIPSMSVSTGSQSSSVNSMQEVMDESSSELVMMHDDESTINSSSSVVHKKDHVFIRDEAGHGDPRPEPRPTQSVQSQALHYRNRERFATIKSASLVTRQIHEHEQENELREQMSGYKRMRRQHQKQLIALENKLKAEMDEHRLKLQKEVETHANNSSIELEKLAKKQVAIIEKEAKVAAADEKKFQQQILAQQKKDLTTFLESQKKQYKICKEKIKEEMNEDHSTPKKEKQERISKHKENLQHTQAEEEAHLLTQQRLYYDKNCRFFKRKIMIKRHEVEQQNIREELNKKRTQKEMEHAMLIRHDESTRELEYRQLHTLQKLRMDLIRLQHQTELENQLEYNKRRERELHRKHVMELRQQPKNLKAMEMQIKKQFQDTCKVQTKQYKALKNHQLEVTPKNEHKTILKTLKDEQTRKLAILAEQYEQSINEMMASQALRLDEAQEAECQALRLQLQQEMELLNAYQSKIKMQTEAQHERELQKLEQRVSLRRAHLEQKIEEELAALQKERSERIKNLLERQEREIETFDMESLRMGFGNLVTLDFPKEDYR
Particulars: at 1 µM.

Test [7] deals with T3, Serine/threonine-protein kinase TAO3 (Homo sapiens). Particulars: at 10 µM.
Test [8] addresses T4, Serine/threonine-protein kinase TBK1 (Homo sapiens) (UniProt Q9UHD2).
T4 sequence (whole entry): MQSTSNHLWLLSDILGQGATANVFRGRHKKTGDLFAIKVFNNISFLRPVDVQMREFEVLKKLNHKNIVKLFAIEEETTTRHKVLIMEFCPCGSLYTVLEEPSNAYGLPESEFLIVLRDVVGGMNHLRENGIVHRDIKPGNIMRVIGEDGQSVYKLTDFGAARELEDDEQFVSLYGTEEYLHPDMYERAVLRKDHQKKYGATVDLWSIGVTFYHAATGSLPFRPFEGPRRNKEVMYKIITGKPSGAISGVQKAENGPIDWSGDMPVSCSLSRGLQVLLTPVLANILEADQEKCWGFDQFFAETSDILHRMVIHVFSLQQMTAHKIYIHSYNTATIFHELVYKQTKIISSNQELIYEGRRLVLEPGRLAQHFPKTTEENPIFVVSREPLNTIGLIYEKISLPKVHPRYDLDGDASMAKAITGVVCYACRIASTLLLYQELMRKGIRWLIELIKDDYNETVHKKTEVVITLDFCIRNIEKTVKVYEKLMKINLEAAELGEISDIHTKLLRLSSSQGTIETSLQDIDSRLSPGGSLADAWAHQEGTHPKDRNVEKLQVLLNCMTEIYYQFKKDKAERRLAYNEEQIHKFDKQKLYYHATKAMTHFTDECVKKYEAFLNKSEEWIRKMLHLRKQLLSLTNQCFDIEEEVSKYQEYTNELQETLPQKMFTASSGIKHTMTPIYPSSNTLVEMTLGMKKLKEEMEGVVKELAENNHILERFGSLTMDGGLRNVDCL
Conditions: at 1 µM.

Test [9] deals with T4, Serine/threonine-protein kinase TBK1 (Homo sapiens). Particulars: at 10 µM.
Test [10] addresses T5, TGF-beta receptor type-1 (Homo sapiens) (UniProt P36897).
T5 sequence (whole entry): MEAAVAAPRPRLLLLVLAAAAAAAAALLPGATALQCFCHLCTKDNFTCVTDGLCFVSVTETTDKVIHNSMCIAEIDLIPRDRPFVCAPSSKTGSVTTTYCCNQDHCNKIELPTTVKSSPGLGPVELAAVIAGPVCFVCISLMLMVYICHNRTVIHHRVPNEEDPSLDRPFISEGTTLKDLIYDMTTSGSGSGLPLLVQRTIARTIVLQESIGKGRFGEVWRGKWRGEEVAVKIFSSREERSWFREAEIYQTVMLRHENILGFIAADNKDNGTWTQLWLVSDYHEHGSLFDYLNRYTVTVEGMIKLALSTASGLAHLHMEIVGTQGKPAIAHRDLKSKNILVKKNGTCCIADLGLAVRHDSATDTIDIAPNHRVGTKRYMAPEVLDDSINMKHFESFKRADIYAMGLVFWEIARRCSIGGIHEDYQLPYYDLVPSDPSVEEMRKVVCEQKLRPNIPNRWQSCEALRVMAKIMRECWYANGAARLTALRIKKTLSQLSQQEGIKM
Conditions: at 1 µM.

Test [11] deals with Insulin-like growth factor 1 receptor (Homo sapiens) (UniProt P08069). Conditions: at 1 µM.
Chain of Insulin-like growth factor 1 receptor (Homo sapiens) (P08069 31-736 limits assumed): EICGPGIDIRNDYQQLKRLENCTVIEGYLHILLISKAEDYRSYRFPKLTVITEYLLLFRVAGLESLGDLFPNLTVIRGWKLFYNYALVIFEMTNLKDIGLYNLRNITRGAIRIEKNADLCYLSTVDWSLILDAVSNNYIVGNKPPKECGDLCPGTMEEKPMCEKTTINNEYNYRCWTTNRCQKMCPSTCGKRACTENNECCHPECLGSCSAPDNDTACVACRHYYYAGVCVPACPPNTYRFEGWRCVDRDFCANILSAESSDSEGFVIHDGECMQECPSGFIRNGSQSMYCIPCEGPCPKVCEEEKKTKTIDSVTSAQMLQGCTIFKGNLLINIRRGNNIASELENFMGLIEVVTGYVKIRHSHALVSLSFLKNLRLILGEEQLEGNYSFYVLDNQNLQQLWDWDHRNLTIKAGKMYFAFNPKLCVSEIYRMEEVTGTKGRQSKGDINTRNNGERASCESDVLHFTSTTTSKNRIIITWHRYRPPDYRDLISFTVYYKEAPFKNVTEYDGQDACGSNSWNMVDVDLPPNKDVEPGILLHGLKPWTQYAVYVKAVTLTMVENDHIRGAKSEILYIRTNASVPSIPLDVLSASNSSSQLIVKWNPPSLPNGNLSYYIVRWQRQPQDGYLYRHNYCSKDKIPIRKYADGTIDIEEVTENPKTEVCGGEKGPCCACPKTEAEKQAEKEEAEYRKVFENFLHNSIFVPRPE
Chain of Insulin-like growth factor 1 receptor (Homo sapiens) (P08069 741-1367 limits assumed): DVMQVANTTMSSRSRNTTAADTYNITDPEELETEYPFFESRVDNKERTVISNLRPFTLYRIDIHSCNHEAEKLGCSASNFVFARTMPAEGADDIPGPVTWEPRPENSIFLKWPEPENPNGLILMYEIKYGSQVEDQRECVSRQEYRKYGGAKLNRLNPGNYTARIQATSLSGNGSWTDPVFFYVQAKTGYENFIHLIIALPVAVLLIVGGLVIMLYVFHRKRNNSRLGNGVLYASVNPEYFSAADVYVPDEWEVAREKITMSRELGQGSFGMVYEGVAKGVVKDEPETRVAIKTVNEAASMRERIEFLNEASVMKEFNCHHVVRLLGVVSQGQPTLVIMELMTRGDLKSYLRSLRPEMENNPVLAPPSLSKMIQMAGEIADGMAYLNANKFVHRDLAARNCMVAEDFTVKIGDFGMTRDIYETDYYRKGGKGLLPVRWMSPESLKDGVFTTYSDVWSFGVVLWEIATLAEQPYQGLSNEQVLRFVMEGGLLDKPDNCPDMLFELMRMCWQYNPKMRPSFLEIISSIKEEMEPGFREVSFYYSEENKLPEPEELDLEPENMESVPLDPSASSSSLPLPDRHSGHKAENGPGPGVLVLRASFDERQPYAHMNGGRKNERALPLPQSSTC
The target is the same in test [12]. Conditions: at 10 µM.
The target of test [13] is T6, Inhibitor of nuclear factor kappa-B kinase subunit alpha (Homo sapiens) (UniProt O15111).
T6 sequence (whole entry): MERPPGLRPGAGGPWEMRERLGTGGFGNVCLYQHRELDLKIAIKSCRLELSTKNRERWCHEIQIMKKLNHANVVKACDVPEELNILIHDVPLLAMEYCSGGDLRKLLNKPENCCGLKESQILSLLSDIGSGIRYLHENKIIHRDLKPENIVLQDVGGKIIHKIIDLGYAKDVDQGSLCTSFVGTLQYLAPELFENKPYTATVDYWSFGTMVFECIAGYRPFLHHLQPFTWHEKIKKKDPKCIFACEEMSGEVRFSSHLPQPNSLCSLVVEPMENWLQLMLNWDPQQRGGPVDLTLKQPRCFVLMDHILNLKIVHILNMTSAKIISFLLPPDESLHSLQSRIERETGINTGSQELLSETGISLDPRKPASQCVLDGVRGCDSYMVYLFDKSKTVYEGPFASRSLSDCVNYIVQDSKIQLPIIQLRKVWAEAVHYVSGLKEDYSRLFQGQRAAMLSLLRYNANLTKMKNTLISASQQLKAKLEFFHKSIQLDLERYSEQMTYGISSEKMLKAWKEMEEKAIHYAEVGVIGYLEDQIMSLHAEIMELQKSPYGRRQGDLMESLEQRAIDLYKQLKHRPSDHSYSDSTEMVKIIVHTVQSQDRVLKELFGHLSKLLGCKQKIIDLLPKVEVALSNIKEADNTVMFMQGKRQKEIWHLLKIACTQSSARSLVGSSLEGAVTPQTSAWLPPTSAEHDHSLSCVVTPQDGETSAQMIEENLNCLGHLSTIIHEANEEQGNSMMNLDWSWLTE
Particulars: at 1 µM.

Test [14] addresses T6, Inhibitor of nuclear factor kappa-B kinase subunit alpha (Homo sapiens). Particulars: at 10 µM.
Test [15] addresses T7, Inhibitor of nuclear factor kappa-B kinase subunit beta (Homo sapiens) (UniProt O14920).
T7 sequence (whole entry): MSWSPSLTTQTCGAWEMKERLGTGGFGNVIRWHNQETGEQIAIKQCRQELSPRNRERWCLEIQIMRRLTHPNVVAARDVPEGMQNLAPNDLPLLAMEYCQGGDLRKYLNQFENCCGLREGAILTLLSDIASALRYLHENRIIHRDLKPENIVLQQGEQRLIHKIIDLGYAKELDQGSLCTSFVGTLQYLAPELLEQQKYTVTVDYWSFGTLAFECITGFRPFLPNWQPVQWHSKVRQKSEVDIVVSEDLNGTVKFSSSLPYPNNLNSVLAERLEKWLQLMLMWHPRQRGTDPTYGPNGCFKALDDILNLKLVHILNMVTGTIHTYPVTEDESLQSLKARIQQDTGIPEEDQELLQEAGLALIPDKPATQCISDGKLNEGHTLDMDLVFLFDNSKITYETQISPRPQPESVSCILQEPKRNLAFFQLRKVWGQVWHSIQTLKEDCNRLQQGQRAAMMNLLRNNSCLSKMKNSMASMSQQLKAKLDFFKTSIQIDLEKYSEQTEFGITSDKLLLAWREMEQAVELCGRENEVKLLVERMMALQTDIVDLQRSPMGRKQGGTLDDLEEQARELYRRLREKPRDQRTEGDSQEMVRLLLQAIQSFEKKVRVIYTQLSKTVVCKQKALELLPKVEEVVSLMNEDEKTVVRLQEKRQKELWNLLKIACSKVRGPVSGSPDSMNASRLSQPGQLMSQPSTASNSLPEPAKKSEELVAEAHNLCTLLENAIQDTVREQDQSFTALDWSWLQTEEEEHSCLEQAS
Particulars: at 1 µM.

For test [16], the target named is T7, Inhibitor of nuclear factor kappa-B kinase subunit beta (Homo sapiens). Conditions: at 10 µM.
The target in test [17] is Insulin receptor (Homo sapiens) (UniProt P06213). Conditions: at 1 µM.
Chain of Insulin receptor (Homo sapiens) (P06213 28-758 limits assumed): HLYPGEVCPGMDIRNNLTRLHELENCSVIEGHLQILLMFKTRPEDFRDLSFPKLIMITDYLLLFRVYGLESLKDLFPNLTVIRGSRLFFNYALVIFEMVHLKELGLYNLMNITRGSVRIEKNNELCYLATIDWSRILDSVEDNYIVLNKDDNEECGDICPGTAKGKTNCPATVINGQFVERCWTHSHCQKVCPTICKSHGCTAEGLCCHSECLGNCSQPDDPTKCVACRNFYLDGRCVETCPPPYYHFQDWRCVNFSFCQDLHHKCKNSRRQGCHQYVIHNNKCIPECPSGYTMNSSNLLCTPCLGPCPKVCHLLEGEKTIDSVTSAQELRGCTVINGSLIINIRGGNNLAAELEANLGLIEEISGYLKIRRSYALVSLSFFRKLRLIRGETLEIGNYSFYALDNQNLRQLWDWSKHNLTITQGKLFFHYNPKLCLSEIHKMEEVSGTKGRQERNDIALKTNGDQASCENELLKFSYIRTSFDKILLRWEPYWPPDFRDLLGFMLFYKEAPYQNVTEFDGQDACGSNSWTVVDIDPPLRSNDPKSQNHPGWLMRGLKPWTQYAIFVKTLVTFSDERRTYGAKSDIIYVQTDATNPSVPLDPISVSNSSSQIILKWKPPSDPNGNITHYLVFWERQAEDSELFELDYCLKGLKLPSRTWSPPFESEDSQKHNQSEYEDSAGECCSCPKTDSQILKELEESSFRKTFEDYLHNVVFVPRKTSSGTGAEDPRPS
Chain of Insulin receptor (Homo sapiens) (P06213 763-1382 limits assumed): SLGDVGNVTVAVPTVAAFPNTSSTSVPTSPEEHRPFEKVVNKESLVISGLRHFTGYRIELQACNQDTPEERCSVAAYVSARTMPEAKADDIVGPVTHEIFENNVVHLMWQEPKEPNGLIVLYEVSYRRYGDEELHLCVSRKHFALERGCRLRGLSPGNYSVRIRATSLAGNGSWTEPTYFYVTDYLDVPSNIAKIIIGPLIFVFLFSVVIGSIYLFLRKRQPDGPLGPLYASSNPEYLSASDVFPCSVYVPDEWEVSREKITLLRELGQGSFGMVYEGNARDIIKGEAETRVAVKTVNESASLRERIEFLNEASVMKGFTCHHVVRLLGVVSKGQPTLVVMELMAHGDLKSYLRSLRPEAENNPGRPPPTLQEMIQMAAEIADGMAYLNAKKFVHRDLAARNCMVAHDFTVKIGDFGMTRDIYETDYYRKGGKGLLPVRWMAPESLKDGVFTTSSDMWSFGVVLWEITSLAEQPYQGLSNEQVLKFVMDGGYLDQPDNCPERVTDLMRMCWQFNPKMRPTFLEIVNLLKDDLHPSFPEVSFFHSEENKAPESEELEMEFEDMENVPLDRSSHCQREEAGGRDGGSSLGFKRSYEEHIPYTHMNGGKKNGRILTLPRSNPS

Molecules are shown by their SMILES.

As to `O=C1NC(=O)c2c1c1c3ccccc3[nH]c1n1cncc21`, the residual activity in test [1] worked out at 25%; in test [2], 55%; in test [3], 30%; in [4], 88%; in test [5], 69%; in test [6], 69%. Further, the residual activity in test [7] turned out to be 63%; in test [8], 53%; in test [9], 35%; in test [10], 91%; in [11], 45%; in test [12], 30%. Further, the residual activity worked out at 63% in [13]; 55% in [14]; 94% in [15]; 80% in test [16]; 10% in test [17].

The values are drawn from ChEMBL document CHEMBL2218924, “A broad activity screen in support of a chemogenomic map for kinase signalling research and drug discovery” (Biochem J, 2013).
